Experimental data published in the supplement of paper PMC6555819.

What was measured:
Assay in all cases: PBM binding z-score (relative to random genomic background probes); higher = stronger binding; sequences stand for … in GC…GCGATTGACAGCGTAGAATGAAGG
[1] = system: PPARg:RXRa DBDmut IVT, anti-RXR (DBD mutation: RXRa K156A/R161A, NR concentration 270 nM, RXRa partner concentration 90 nM)
Procedure, shortened: (§1)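 Probes were double-stranded and carried 34-nt variable regions with direct-repeat seeds, single-nucleotide variants, half-site ablations and random human genomic background sequences, printed on custom Agilent 4×180K protein-binding microarrays. Arrays were incubated 1 h with ligand-free nuclear receptor dimers in PBS pH 7.4, 2% milk, 0.02% Triton X-100, 1 mM DTT, 0.2 mg/mL BSA and 0.4 mg/ml salmon testes DNA. Antibodies against each partner (one per run) detected binding, and scanned fluorescence was regression-normalized. Binding z-scores use the random background probes as reference.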

[2] = system: PPARg:RXRa IVT, anti-PPARg (NR concentration 270 nM, RXRa partner concentration 90 nM)
Procedure, shortened: as §1

[3] = system: PPARg DBDmut:RXRa IVT, anti-PPARg (DBD mutation: PPARg1 K132A/R137A, NR concentration 270 nM, RXRa partner concentration 90 nM)
Procedure, shortened: as §1

[4] = system: PPARg DBDmut IVT, anti-PPARg (DBD mutation: PPARg1 K132A/R137A, NR concentration 270 nM)
Procedure, shortened: as §1

[5] = system: PPARg homodimer (NR concentration 180 nM)
Procedure, shortened: as §1

[6] = system: PXR:RXRa (NR concentration 270 nM, RXRa partner concentration 90 nM)
Procedure, shortened: as §1

[7] = system: PXR homodimer (NR concentration 270 nM)
Procedure, shortened: as §1

[8] = system: RARa:RXR (NR concentration 270 nM, RXRa partner concentration 90 nM)
Procedure, shortened: as §1

[9] = system: RARa homodimer (NR concentration 270 nM)
Procedure, shortened: as §1

[10] = system: RARb:RXRa (NR concentration 270 nM, RXRa partner concentration 90 nM)
Procedure, shortened: as §1

Sequence	PBM binding z-score [1]	PBM binding z-score [2]	PBM binding z-score [3]	PBM binding z-score [4]	PBM binding z-score [5]	PBM binding z-score [6]	PBM binding z-score [7]	PBM binding z-score [8]	PBM binding z-score [9]	PBM binding z-score [10]
CCTCGGAGGCCAACAGGAGGTCAGAGCTGCCAGA	-0.0138	0.518	-0.818	-1.87	1.58	2.35	0.122	2.83	0.23	2.98
ATCTCTAGGTAAAGATAGTTCGGTGAATGCAAAT	2.2	1.58	0.574	0.789	0.784	0.102	0.511	0.121	0.697	0.0855
TAGCCTAGGTCATTGGGCCAGTACAGTACGCATC	2.86	3.89	-0.0279	0.0815	1.12	1.71	-0.112	2.12	-0.528	3.67
GCTTGTTGATCAAGGTTAAGAAAGACTAAGCTAA	0.197	0.134	0.234	-0.0505	-0.0187	0.387	-0.694	0.658	0.254	0.66
TCATTTAGGTAAAAGGTGAAAGTCGGTGTGGTAA	4.84	4.91	0.936	1.44	2.08	1.42	0.93	2.74	1.77	2.05
CAAACTAGGTCAACGGAAGGTCAAAGTCCGCATG	8.48	8.61	4.8	2.05	7.1	5.74	2.3	7.48	2.65	5.04
AGAACGAGGGCACGCTGAGTGGATAGCAGAGTAG	4.13	3.9	0.715	0.00545	0.149	0.143	-0.338	0.776	-0.364	2.42
ATATGTAGGTTTAGGGTCATTCAGGTTGGTTCGC	2.89	3.81	1.35	1.25	2.95	5.07	4.08	4.48	2.17	2.79
ACTAGTAGGCCAAGTTTGGGTCACTCAAACAAAG	5.38	4.97	0.793	0.699	0.944	0.935	-0.0858	1.74	-0.227	2.11
TCTAGGTGGTCACGGAGGTCACACACGACGGGTA	1.88	4.12	0.705	0.508	2.75	4.44	0.948	4.51	1.02	3.84
TAGCCTAGGTCATGAGGGCCAGTATAGTGTCGGC	2.17	3.05	0.44	-0.29	0.909	1.6	-0.521	2.56	-0.556	3.8
ATCGAAAGGTCGTGTGGTGAGTATACAGAAAGGC	0.568	1.69	2.41	1.23	2.3	3.25	0.999	3.74	1.51	3.6
AGAATGAGGTTATTAGGATCAGGGAATTGCGGTC	3.64	3.55	0.306	0.466	1.24	1.38	0.752	1.57	1.06	1.53
TCTTGTAGATTAAAGGTTAAGAAAGCCGAAGCCT	1.85	2.24	0.866	0.455	1.17	1.13	0.203	2.09	1.4	1.53
TCTATCAGTTGAAGGGCAACCGACGAGTCCGTTT	2.02	0.545	-0.244	0.0205	0.44	0.571	0.541	0.596	0.00832	1.63
CCTGCTAGGTCAATGGTCAACTAAAGCAGCTCGC	3.98	4.58	0.116	-1.17	1.41	1.22	-0.291	2.27	-0.296	3.79
TCTAGCAAGCCAGAGGGTCACTCAAGAGGTACGG	0.615	-0.0358	-1.2	-1.18	0.24	0.871	-0.204	1.96	-0.908	1.62
TGTCAAAGTTCAAAGGTAAAGTAAGTATCCACAC	0.197	4.58	1.35	1.98	3.26	5.75	3.72	5.81	1.83	5.07
CAGCCTAGGTCAGGGCCAGTAAAGGAGGAACGTT	1.26	1.51	-1.63	-1.14	0.652	0.328	-0.795	1.08	0.335	3.49
TCTTCTAGGTCAACGATGGTCAGCTAATCTGCTA	7.21	7.26	2.6	3.07	2.69	2.23	0.345	2.8	1.21	4.31
TCTAGCATGCCAGAGGGTCACTCAAGAGGTACGG	0.74	0.403	-0.182	-1.1	0.757	1.74	-0.449	2.86	-0.513	2.11
AGTCAACGTTCACTAGGTAACGTAAGATTCAGCT	2.07	2.83	0.496	0.783	-0.0596	-0.163	-0.41	-0.184	-0.305	0.64
ACTAGCAGGCCAAGGGTCACCCAAGATTAGTCCG	1.04	4.15	0.826	-0.393	2.65	3.94	-0.00443	5.22	1.35	3.62
